Several values for one entry are separate records, joined by “and”; a condition that tells them apart may be missing. Identical values can stand only once. Inconclusive results are not listed. Where a call stands in place of a potency, no number is given. Values without a mark were called inactive. Activity calls are given as the source filed them. The call rests on the fitted dose curve; in most records, active means well fitted inhibition curve with a large enough effect in the signal ratio in the repeat runs (not every such curve was filed as active); inconclusive means weak or mixed curves, or effect the other way; inactive means flat fitted curve, though single readings scatter; the % refers to the signal ratio.
Potency means the concentration at half of the fitted maximal effect.

A short description of the assay: cAMP Responsive Elements (CRE) small molecule antagonists, cell-based qHTS assay (AID 1963591). The settings on record: CRE-bla HEK293T, beta-lactamase FRET ratio; series mostly up to 92.4 µM; activity change, negative = inhibition: at the top concentration. From the text:
U.S. Tox21 Program National Center for Advancing Translational Sciences [NCATS] Division of Preclinical Innovation [DPI] U.S. Environmental Protection Agency [EPA] National Institutes of Environmental Health Sciences [NIEHS] National Toxicology Program [NTP] U.S. Food and Drug Administration [FDA] Tox21 Assay Overview: CREB (cyclic-AMP Responsive Element Binding Protein) is a cellular transcription factor. It binds to certain DNA sequences called cAMP Responsive Elements (CRE) and regulates the transcription of the genes. […] This cell line can be used to find agonists/antagonists of the cyclic AMP signaling pathway. The activation of the report gene under culture conditions can be detected by fluorescence intensity. This cell line has been used to screen the Tox21 10K compound library to […].
Tox21 Assay Protocol Summary: CRE-bla Hek 293T cells were suspended in assay medium (DMEM containing 10% dialyzed FBS, 0.1 mM NEAA, 1 mM sodium pyruvate and 25 mM HEPES) and dispensed at 2,000 cells/4 uL /well into 1536-well black wall/clear bottom plates using a Multidrop Combi (ThermoFisher Scientific, Waltham, MA) dispenser. After the assay plates were incubated at 37 C/5% CO2 for 18 hrs, 23 nL of compounds dissolved in DMSO, positive controls or DMSO only was transferred to the assay plate by a pintool workstation (Kalypsys, San Diego, CA), followed by addition of 1 […] uL of 1.25uM NKH477 (0.25 uM as final concentration) in assay medium using a Flying Reagent Dispenser (Aurora Discovery, San Diego, CA). The plates were incubated at 37 C and 5% CO2 for 3 hrs. Then 1 uL of LiveBLAzer B/G FRET substrate (Invitrogen, Carlsbad, CA) was added to each well using Bioraptr Flying Reagent Dispenser (FRD, Aurora Discovery, San Diego, CA). The plates were incubated at room temperature for 2 h.
In general terms: In qHTS, concentration-response curves come from the screen itself.
Consider `Nc1ccc(S(=O)(=O)Nc2cnc3ccccc3n2)cc1`, for which the “activity change, negative = inhibition” value is 10.3% [at 42.4 µM]. As to `Cc1ccc(S(=O)(=O)NC(=O)NN2CCCCCC2)cc1`, the Potency entry was “inactive”. Still for that read-out and setting: then `Cc1ccc2ncccc2c1`, with “inactive”. The same measure, in the same setting: then `COc1ccc(C(Cl)=C(c2ccc(OC)cc2)c2ccc(OC)cc2)cc1`, with “inactive”; and `O=C1C(c2[nH]c3ccccc3c2O)=Nc2ccccc21`, with “inactive”; and `N=C(N)c1ccc(OCCCCCOc2ccc(C(=N)N)cc2)cc1`, with “inactive”.

With `c1ccc2[nH]cnc2c1`, the Potency result was “inactive”. Same read-out and setting: then `NCCOCCO`, with “inactive”; and `NC(=O)c1ccccc1O`, with “inactive”.

Regarding `CC[C@H](C)C(=O)O[C@H]1C[C@@H](C)C=C2C=C[C@H](C)[C@H](CC[C@@H]3C[C@@H](O)CC(=O)O3)[C@H]21`, the “activity change, negative = inhibition” value is 15.1% [at 42.4 µM]. As to `O=C1c2c(O)cccc2Cc2cccc(O)c21`, the Potency entry was “inactive”.

Consider `CC(O)CN(CCN(CC(C)O)CC(C)O)CC(C)O` (stereo not given), for which the Potency entry was “inactive”.

Regarding `COCCCN`, the Potency entry is “inactive”. On the same count and under the same terms, the value for `CCOC(N)=O` was “inactive”; that for `CN/C(=C\[N+](=O)[O-])NCCSCc1csc(CN(C)C)n1` was “inactive”; that for `CCCCC(C=O)CC` (stereo not given) was “inactive”. For `OC[C@@H](O)[C@H](O)[C@H](O)[C@@H](O)CO`, the Potency result is “inactive”. Consider `COc1ccc(CCC(C)=O)cc1`, for which the Potency entry was “inactive”.

As for `CCCCCCCC(=O)OCC(COC(=O)CCCCCCC)OC(=O)CCCCCCC`, the Potency result is “inactive”. The same measure, in the same setting: then `CC(=O)CC(C)(C)O`, with “inactive”; and `Cc1ccc(S(=O)(=O)O)cc1C`, with “inactive”; and `C1CNCCN1`, with “inactive”.

With `Nc1ccc(Nc2ccccc2)cc1`, the Potency result is “inactive”.

For `CCCCCCOC(C)=O`, the “activity change, negative = inhibition” value was 0.0458%.

Regarding `OCCOCCN1CCN(C(c2ccccc2)c2ccc(Cl)cc2)CC1` (stereo not given), the Potency entry is “inactive”. `O=[N+]([O-])c1cc(C(F)(F)F)ccc1Cl`: the Potency entry is “inactive”.

Regarding `Cc1occc(=O)c1O`, the Potency entry was “inactive”.

For the compound `C=C(C)C(=O)OCC(C)C`, the Potency entry was “inactive”. For the compound `C=C(C)CC(C)(C)C`, the Potency result is “inactive”. For the compound `COC(=O)c1ccc(C=O)cc1`, the Potency entry is “inactive”. On the same count and under the same terms, then `CN(C)C`, with “inactive”; and `CCCCOC(=O)CC(CC(=O)OCCCC)(OC(C)=O)C(=O)OCCCC`, with “inactive”. `C[N+](C)(C)CCCCCC[N+](C)(C)C`: the Potency result was “inactive”. Still for that read-out and setting: then `CCCCCCCCCCCCOC(=O)c1cc(O)c(O)c(O)c1`, with 21.6 µM (active) and 45.2 µM (active); and `Cc1cccc2n[nH]nc12`, with “inactive”. Consider `Nc1ccc2c(O)cc(S(=O)(=O)O)cc2c1`, for which the “activity change, negative = inhibition” value is 1.01%. Turning to `CCNC(=S)NCC`, the Potency entry was “inactive”. On the same count and under the same terms, the value for `CC(=O)CCC(=O)O` was “inactive”. Same read-out and setting: the value for `COC(=O)c1ccc(O)cc1` was “inactive”. In the case of `COc1ccc([C@@H]2CC(=O)c3c(O)cc(O[C@@H]4O[C@H](CO[C@@H]5O[C@@H](C)[C@H](O)[C@@H](O)[C@H]5O)[C@@H](O)[C@H](O)[C@H]4O)cc3O2)cc1OC`, the “activity change, negative = inhibition” value is 8.95%.

Values taken from PubChem BioAssay (Tox21).
